Compound activity from PubChem BioAssay.
IL1B secr inh: qHTS for Inhibitors of Inflammasome Signaling: IL-1-beta AlphaLISA Primary Screen | AID 743279, 2014 | actives 4.7% (n = 360,000) | activity change, % at 57.5 µM | THP-1 LPS/ATP IL-1B secretion, AlphaLISA, 16 h; hits give low values; in the data active = activity change below about -50%; inconclusive = mostly about -30% to -49%
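THP-1 cells pretreated 1 hr with compounds (up to 57.5 uM final), then stimulated with LPS (250 ng/mL final) plus ATP (1.25 mM final); secreted IL-1B measured by AlphaLISA after 16 hr, decreased signal indicating inhibition.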
TDP1 cell noCPT: qHTS for Inhibitors of human tyrosyl-DNA phosphodiesterase 1 (TDP1): qHTS in cells in absence of CPT; DT40 Tdp1-/- hTDP1 cells, no CPT, ATP luminescence, 48 h; AID 686978, 2013; Potency, µM (doses to about 46.2 µM), inactives show at the top dose activity change, negative = growth inhibition, usual class: inhibitors; actives 15% (n = 420,000); also: potency is read from the fitted curve at half-maximal effect; nearly all actives have a fitted effect of over 55% in size
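Seeded 400 DT40-hTDP1 cells/well (vehicle DMSO, no 20 nM CPT); pinned compounds; ≥48 hr at 37 °C; CellTiter-Glo luminescence as viability measure.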
HT1080 IDH1KD tx: qHTS for induction of synthetic lethality in tumor cells producing 2HG: qHTS for the HT-1080-IDH1KD cell line; AID 686971, 2013; Potency, µM (doses to about 46.1 µM), for the others: top-dose activity, negative = toxicity, most hits filed as cytotoxic; actives 2% (n = 360,000); HT-1080 IDH1 knockdown viability, ATP luminescence, 48 h;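 also: potency is read from the fitted curve at half-maximal effect; 0% = DMSO wells and -100% = cell-free medium wells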
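% activity derives from luminescence (CellTiter-Glo), normalised to DMSO and no-cell wells. HT-1080-IDH1KD cells, 750/well, had 48 h compound exposure at 37 °C.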
HT1080NT lethal: qHTS for induction of synthetic lethality in tumor cells producing 2HG: qHTS for the HT-1080-NT fibrosarcoma cell line; Potency, µM (top dose mostly 46.1 µM), for inactives: top-dose activity, negative = less viability, most hits filed as cytotoxic; HT-1080-NT fibrosarcoma viability, CellTiter-Glo ATP luminescence, 48 h; actives 1.6% (n = 360,000); AID 686970, 2013;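 also: NT is the 2HG producing partner of a matched IDH1 knockdown line; potency is read from the fitted curve at half-maximal effect; 0% = DMSO-treated cells and -100% = media-only wells without cells; nearly all actives have a fitted effect of over 55% in size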
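Viability by CellTiter-Glo luminescence after 48 h compound exposure at 37C of HT-1080-NT cells (750/well, RPMI, 5% FBS). % activity scaled between DMSO wells and medium-only wells, then curve-fitted and categorized by curve class.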
DT40 TDP1 CPT: qHTS for Inhibitors of human tyrosyl-DNA phosphodiesterase 1 (TDP1): qHTS in cells in presence of CPT | chicken DT40 Tdp1-/-;hTDP1 cells + 20 nM CPT, ATP luminescence, 48 h | actives 12% (n = 420,000) | Potency, µM (titrated, usually from 46.2 µM), inactives show at the highest dose activity change, negative = growth inhibition, hits mostly inhibitors; also: potency is read from the fitted curve at half-maximal effect; nearly all actives have a fitted effect of over 55% in size
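Chicken DT40 Tdp1-/- cells stably complemented with human TDP1 were seeded at 400 cells/well in medium containing 20 nM camptothecin, exposed to pin-transferred compounds, and grown at 37 °C for at least 48 hr. Viability was read as ATP luminescence.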
Starred values were filed as active, the others as inactive; ? = inconclusive; . = no result shown; [ ] = another dose, or the depositor's remark. Rows were chosen to be rich in hits. Some 19% of all compounds tested hit in one or more screens of this group. Unless noted, calls follow the shape of the dose curve; as a rule, active = well fitted curve in the direction sought with a large enough effect; inconclusive = small, poorly fitted or top-dose-only effect, or another doubt; inactive = no such curve, though single readings can be large; an effect the other way counts as inactive or inconclusive. Unless noted, % is scaled to controls: 0 for no effect and ±100 for the full control effect.

SMILES	IL1B secr inh	TDP1 cell noCPT	HT1080 IDH1KD tx	HT1080NT lethal	DT40 TDP1 CPT
CCC(=O)Nc1ccc(S(=O)(=O)NC[C@H]2O[C@@H](n3cnc4c(=O)[nH]c(N)nc43)[C@H](O)[C@@H]2O)cc1	6	21%	22%	13%	10%
O=Cc1ccc(-c2ccc([N+](=O)[O-])cc2Cl)o1	-2	?	-13%	-12%	?
N#CC(C(=O)c1ccco1)c1ccccn1 (stereo not drawn)	?	0%	-5%	25%	23%
COc1ccccc1-c1nnc(SC(C(=O)c2c[nH]c3ccccc23)c2ccccc2)n1C (stereo not drawn)	-51*	16µM*	?	?	21µM*
CCc1nc2c(OCc3cc(Cl)cc(Cl)c3)cccn2c1N(C=O)Cc1ccc(OC)cc1	-79*	?	?	?	23µM*
Cc1ccc(Cl)c(OCC(=O)Nc2ccccc2N2CCCCC2)c1	17	?	-2%	1%	?
CCc1cccc(CC)c1NC(=O)CN1C2CCCC1CC(NC(=O)Nc1cccc(OC)c1)C2 (stereo not drawn)	?	?	?	?	18µM*
Cc1ccc([C@H]2N[C@]3(CCCN(Cc4cccn4C)C3=O)[C@H]3C(=O)N(C)C(=O)[C@@H]23)cc1	-9	?	-8%	-12%	?
CC(=O)N1CCN(c2nc(-c3cccs3)nc3ccccc23)CC1	-86*	?	-19%	-15%	-7%
Cc1cc(C(=O)Cn2nnc3ccccc3c2=O)c(C)n1Cc1cccs1	-11	18µM*	-29%	-12%	29µM*
O=C1CSC(c2cccc([N+](=O)[O-])c2)N1Cc1ccccc1 (stereo not drawn)	11	?	0%	1%	15%
C/C=C/c1ccc2c(c1)O[C@@H](CN(C)C(=O)c1ccc(F)cc1)[C@@H](C)CN([C@H](C)CO)S2(=O)=O	-3	?	2%	-5%	?
Cc1ccc(S(=O)(=O)n2nc(C)c(S(=O)(=O)N3CCCCCC3)c2C)cc1C	.	-14%	.	.	2%
Clc1ccc(C2=Nn3c(nnc3-c3n[nH]c4c3CCC4)SC2)cc1	-5	2.9µM*	5.8µM*	5.8µM*	4.1µM*
COc1cccc(-c2ccc3ncnc(NC4CCNCC4)c3c2)c1	.	13µM*	.	.	?
CC(C)C[C@H]1CNC(=S)N1C[C@H]1CCCN1C[C@H](Cc1ccc(O)cc1)N1C[C@H](CC(C)C)N(CCc2ccccc2)C1=S	-63*	21µM*	-26%	-26%	?
COc1ccc(CNC(=O)/C=C/[C@H]2O[C@@H](n3ccc(=O)[nH]c3=O)[C@H](O)[C@@H]2O)cc1	29	14%	20%	22%	5%
Cc1ccccc1-n1ncc2c1CC(C)(C)CC2NC(=O)C1CCC1 (stereo not drawn)	52	-3%	8%	1%	2%
Cc1cc(C(=O)CSc2nc3ccccc3[nH]2)c(C)n1CC1CCCO1 (stereo not drawn)	-7	5.2µM*	?	1%	7.3µM*
CCCNC(=O)c1c(N)n(-c2cccc(OC)c2)c2nc3ccccc3nc12	-71*	?	-14%	-13%	?
Cc1ccc(Nc2ncc(C(=O)Nc3ccc(F)cc3F)c3ccccc23)cc1Cl	.	?	.	.	16µM*
Cn1c(NCc2ccccc2F)nc2ccccc21	.	?	.	.	-25%
CN(C(=O)CN1C(=O)c2cccc(N)c2C1=O)C1CCCCC1	26	8%	-1%	0%[9.24 µM]	-7%
CC(C(=O)O)C1CCC2C3CC=C4CC(O)CC[C@@]4(C)C3CC[C@]12C (stereo partly drawn)	.	0%	.	.	2%
CCOCCCNC(=O)C(NC(=O)c1ccc(NC(C)=O)cc1)c1ccc(Cl)cc1 (stereo not drawn)	-17	-11%	-15%	-15%	4%
SMILES	IL1B secr inh	TDP1 cell noCPT	HT1080 IDH1KD tx	HT1080NT lethal	DT40 TDP1 CPT
Cc1cccc(Nc2cc(C)nc3nc(Cc4ccc(Cl)cc4)nn23)c1	.	?	.	.	21µM*
CSc1ccc(C2=C/C(=C3/SC(=S)NC3=O)c3ccccc3O2)cc1	-1	?	0%	14%	?
CC(=O)N(CCC(c1ccccc1)c1ccco1)Cc1cccs1 (stereo not drawn)	-20	?	?	-5%	15µM*
CCCN(CCC)CCCNC(=O)c1cc2c(-c3ccc(OC)c(OC)c3)nn(C)c2s1	-52*	4.6µM*	21µM*	?	15µM*
CSc1nc(SCC(=O)NCc2ccco2)c2c3c(sc2n1)COC(C)(C)C3	86	8.2µM*	7.1µM*	7.9µM*	13µM*
COc1cc(OC)cc(-n2c(=O)[nH]c3cc(C(=O)NCCc4ccc(C)cc4)ccc3c2=O)c1	.	-4%	.	.	-16%
COc1ccccc1/C=C1/C(=O)ON=C1C	-21	?	13%	14%	?
O=S(=O)(c1ccc(-c2ccon2)s1)N1CCN(c2ccccn2)CC1	12	-26%	2%	-10%	-14%
Cc1ccc(Cn2c(CO)cnc2SCc2ccc(F)cc2)cc1	.	16µM*	.	.	10µM*
Cc1ccc(S(=O)Cc2nc(-c3ccc(C(=O)NC(C)c4ccccc4)cc3)oc2C)cc1 (stereo not drawn)	.	15µM*	.	.	?
Cc1ccccc1-n1c(C)nnc1SCC(=O)NCC1CCCO1 (stereo not drawn)	31	5%	22µM*	?	-1%
O=C(CSc1nc(-c2ccccc2)c(-c2ccccc2)[nH]1)NCCN1C(=O)CSC1=O	4	15µM*	6.5µM*	4.6µM*	13µM*
COCc1cc(=O)[nH]c(/N=C(\N)Nc2ccc(Oc3ccccc3)cc2)n1	32	?	3%	-15%	-23%
O=[N+]([O-])c1c(Nc2ccccc2O)ccc2nonc12	35	-25%	-10%	-2%	-12%
NC(=O)CSc1nc2c(c(=O)n1-c1ccccc1)C1(CCCCC1)Cc1ccccc1-2	-53*	?	13µM*	?	?
Cc1[nH]c2ccccc2c1C(=O)COC(=O)c1ccccc1SCC(=O)N1CCCC1	.	11µM*	.	.	?
O=[N+]([O-])c1ccc(C2OCCO2)cc1CS(=O)(=O)c1ccccc1	0	-7%	17%	8%	23%
COc1ccccc1-n1cc(-c2ccc(Cl)cc2)[nH]c1=O	0	3%	2%	0%	-2%
CCCSc1nc(O)c(C(c2ccc(OC)c(O)c2)c2c(O)nc(SCCC)n(C)c2=O)c(=O)n1C	-7	-5%	15%	11%	24%
COc1ccc(Cl)cc1NC(=O)Nc1ccccc1C(N)=O	20	8.2µM*	6%	8%	18µM*
